Screen size: about 320,000 compounds; about 22,000 (6.9%) were called active. Inconclusive results (about 27%) are left out. The call rests on the fitted dose curve; in most records, active means well fitted inhibition curve with a large enough effect; inconclusive means small, poorly fitted or top-dose-only effect, or another doubt; inactive means no such curve, though single readings can be large or run the other way. Many of the other results were omitted from the sample, so actives are more common in it than they were.
test: Primary qHTS for delayed death inhibitors of the malarial parasite plastid, 96 hour incubation; details: P. falciparum luciferase reporter growth; series mostly up to 28.7 µM; activity change, negative = inhibition: at the top concentration
Summary of the method: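 Cell-based qHTS: luciferase-tagged P. falciparum in erythrocytes (2% hematocrit, 0.05% parasitemia final) incubated with compounds for 96 hours, 37 C, 5% CO2; luciferase detection reagent then added and luminescence measured.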
On the % scale 0 is the no-effect control and ±100 the full control effect; potency means the concentration at half of the fitted maximal effect.

| Structure (SMILES) | activity change, negative = inhibition | Potency |
| --- | --- | --- |
| O=C(CCN1C(=O)C2CCCCC2C1=O)Nc1ccc(OC(F)F)cc1 (stereo not drawn) | 5.43% (inactive) | – |
| NS(=O)(=O)c1cccc(NC(=O)CN2CCCc3ccccc32)c1 | 1.97% (inactive) | – |
| Cn1cccc1C(=O)NNC(=O)COc1ccc(Br)cc1 | 25.8% (inactive) | – |
| OC(CNC1CCCCC1)c1ccccc1 (stereo not drawn) | – | 9.28 µM (active) |
| CC(=O)N1c2ccc(S(=O)(=O)N(C)CC(=O)N(C)Cc3ccccc3)cc2CC1C (stereo not drawn) | 33% (inactive) | – |
| Cc1ccc(NC(=O)Nc2nnc(-c3ccncc3)s2)cc1 | – | 9.28 µM (active) |
| NCCCCCC(=O)N/N=C/c1ccc2nccnc2c1 | 0.751% (inactive) | – |
| O=C(Nc1ccnn1C1CCN(Cc2cccc(OCCO)c2)CC1)C1CCCC1 | -2.73% (inactive) | – |
| Cc1ccccc1Nc1nc(-c2cccnc2)cs1 | -7.11% (inactive) | – |
| O=C(CCN1CCCO1)N1CCCC(N2CCN(c3cccc(C(F)(F)F)c3)CC2)C1 (stereo not drawn) | -24.3% (inactive) | – |
| COc1ccc(C(=O)NC(C)Cn2nc(C)cc2C)cc1OC1CCN(C(C)=O)CC1 (stereo not drawn) | 26% (inactive) | – |
| Cc1ccc(NC(=O)COc2ccc(-n3ccnc3)cc2)cc1Cl | – | 2.94 µM (active) |
| O=C(c1cc2ccccc2o1)N1CCN(S(=O)(=O)c2ccc(Cl)s2)CC1 | – | 11.7 µM (active) |
| Fc1cc(F)c2nc(N3CCOCC3)sc2c1 | – | 3.7 µM (active) |
| CC(=O)Oc1ccc2c(=O)oc(-c3ccc([N+](=O)[O-])cc3)nc2c1 | – | 2.33 µM (active) |
| Cc1ccc(S(=O)(=O)N2CCCC2C(=O)NCc2ccco2)cc1 (stereo not drawn) | -13.6% [at 5.75 µM] (inactive) | – |
| O=C(NCCCn1ccnc1)C1CCCN(S(=O)(=O)c2cc(Cl)ccc2Cl)C1 (stereo not drawn) | 27.1% (inactive) | – |
| COc1cccc(/C=N\NC(=O)C2=NNC(=O)C2C)c1O (stereo not drawn) | – | 4.15 µM (active) |
| CC(=O)c1nn(-c2cccc(Br)c2)cc1C(=O)c1cccc2ccccc12 | – | 6.57 µM (active) |
| CCOC(=O)c1ccccc1NC(=O)COC(=O)CCC(=O)N1CCOCC1 | -0.129% (inactive) | – |
| NS(=O)(=O)c1cccc(NC(=O)CC23CC4CC(CC(Br)(C4)C2)C3)c1 | 23.8% (inactive) | – |
| Cc1ccc(OCC(=O)NC(C)c2ccccc2)cc1C (stereo not drawn) | – | 5.22 µM (active) |
| COc1ccc(OC)c(NC(=O)C2CCCN2S(=O)(=O)c2cccc3nsnc23)c1 (stereo not drawn) | – | 13.1 µM (active) |
| O=C(NC1CCCCC1)c1cc(C2CC2)on1 | 90.7% (inactive) | – |
| COc1ccc2oc(=O)cc(-c3cc4ccccc4o3)c2c1 | 19.1% (inactive) | – |
| Cc1ccc(S(=O)(=O)N2CCN(C(=O)N3CCOCC3)CC2)c(C)c1 | 0% (inactive) | – |

| Structure (SMILES) | activity change, negative = inhibition | Potency |
| --- | --- | --- |
| Cc1nc2ccccc2c(=O)n1NC(=O)c1ccccc1 | -8.41% (inactive) | – |
| O=C(Nc1ccccc1)N1CCC(C(=O)N2CCN(Cc3ccccc3)CC2)CC1 | -19.7% (inactive) | – |
| CCC(C)(C)NC(=O)CN(C(=O)CCC(=O)Nc1nccs1)c1ccc2c(c1)OCO2 | -16.6% (inactive) | – |
| Cc1ccc(C)c(N2CCN(C(=O)Cn3ncn4cccc4c3=O)CC2)c1 | 20.2% (inactive) | – |
| CCOC(=O)C(C)n1cnc2c(nnn2-c2cccc(OC)c2)c1=O (stereo not drawn) | -28.3% (inactive) | – |
| CN1CCN(S(=O)(=O)c2cccc(C(=O)Nc3cccc(S(N)(=O)=O)c3)c2)CC1 | 27.2% (inactive) | – |
| CCOc1ccc2[nH]c3nc(SCC(=O)NC4CCCC4)nnc3c2c1 | 58.3% (inactive) | – |
| CCCCC(=O)Nc1ccc(C(=O)Nc2cc(C(F)(F)F)ccc2Cl)cc1 | -15.4% (inactive) | – |
| CC(=O)NCC(O)c1ccc([N+](=O)[O-])cc1 (stereo not drawn) | 10.7% (inactive) | – |
| Cc1cccc(C)c1NC(=O)CSc1nc2c([nH]1)c(=O)n(C)c(=O)n2C | -3.18% (inactive) | – |
| FC(F)(F)Oc1ccc(-c2cn3cccnc3n2)cc1 | 155% (inactive) | – |
| CC(Oc1ccc(F)cc1)C(=O)N1CCN(c2ncccn2)CC1 (stereo not drawn) | 7.12% (inactive) | – |
| CCc1nc(Nc2ccc(NC(C)=O)cc2)c2oc3ccccc3c2n1 | -16.9% (inactive) | – |
| Cc1c(C=O)n(C)n(-c2ccccc2)c1=O | 30.2% (inactive) | – |
| CCC1(C(=O)c2ccccc2)C(c2cccc([N+](=O)[O-])c2)C1(C(=O)OC)C(=O)OC (stereo not drawn) | – | 13.1 µM (active) |
| COc1ccc(C23NCCN2C(=O)c2ccccc23)cc1 (stereo not drawn) | 22.2% (inactive) | – |
| CCCS(=O)(=O)N1CCN=C1SCc1cccc(F)c1 | -15.9% (inactive) | – |
| CC(=O)Oc1cc2c(C(=O)NCCN3CCOCC3)c(C)oc2c2ccccc12 | 15.9% (inactive) | – |
| COC(c1ccccc1)(c1ccccc1)C(Oc1nc(C)cc(C)n1)C(=O)O (stereo not drawn) | -23.8% (inactive) | – |
| O=C(O)C1CC=CCC1C(=O)Nc1ccccc1C(=O)N1CCN(c2ccccc2)CC1 (stereo not drawn) | -3.07% (inactive) | – |
| Cc1ccc(Cl)cc1N1CCN(C(=O)c2cccc3c(=O)c(C)c(-c4ccccc4)oc23)CC1 | – | 2.08 µM (active) |
| Cn1nccc1/C=N\NC(=O)c1ccc(Cl)cc1 | 17.8% (inactive) | – |
| O=S1(=O)CCN(Cc2ccccc2Cl)CC1 | 2.72% (inactive) | – |
| COC(=O)c1ccc(CNC(=O)C2CCC(=O)N(Cc3cccc(F)c3)C2)cc1 (stereo not drawn) | 26% (inactive) | – |
| CC(C)OCCCNc1ncnc2c1[nH]c1ccc(F)cc12 | – | 0.185 µM (active) |
| Cc1ccc(OCCCC(=O)Nc2ccc(S(=O)(=O)Nc3cc(C)nc(C)n3)cc2)cc1 | 2.09% (inactive) | – |

| Structure (SMILES) | activity change, negative = inhibition | Potency |
| --- | --- | --- |
| COC(=O)N/N=C/c1ccc(/C=N/NC(=O)OC)cc1 | 43% (inactive) | – |
| O=S(=O)(NCCS(=O)(=O)N1CCN(c2ccccc2)CC1)c1ccc(F)cc1 | -0.305% (inactive) | – |
| CCOc1ccc(C(CC(=O)O)NC(=O)Cc2ccccc2)cc1OC (stereo not drawn) | 31.4% (inactive) | – |
| CCOc1ccc(/C=N/NC(=O)C(C)Sc2ccccn2)cc1OCC (stereo not drawn) | 12.6% (inactive) | – |
| CC1C(=O)NC(=O)C1c1ccccc1 (stereo not drawn) | 130% (inactive) | – |
| CCOC(=O)C1=C(CSc2nccn2C)NC(=O)NC1c1ccc(OC)cc1 (stereo not drawn) | – | 13.1 µM (active) |
| Cc1cccc(-c2nc3ccc(C(=O)NCCN4CCN(C)CC4)cc3nc2-c2cccc(C)c2)c1 | – | 11.7 µM (active) |
| COc1ccc(C)cc1NC(=O)CCCN1C(=O)NC(C)(C)C1=O | 32% (inactive) | – |
| CN(C)P(=S)(Nc1ccccc1)C(Cl)(Cl)Cl (stereo not drawn) | – | 8.28 µM (active) |
| CCC(=O)c1ccc(OCC(=O)N(CC)CC2COc3ccccc3O2)cc1 (stereo not drawn) | -10.8% (inactive) | – |
| Cc1cccc(NC(=O)CSc2nnc(CCNC(=O)OC(C)(C)C)o2)c1C | 0.64% (inactive) | – |
| Cc1cc(C)c2c(-n3cccc3)c(C(=O)NNS(=O)(=O)c3ccc(F)cc3)sc2n1 | 50.7% (inactive) | – |
| CC(=O)OC(COc1ccc(F)cc1)Cn1cnc2ccccc21 (stereo not drawn) | -11.5% (inactive) | – |
| Clc1ccc(-c2csc(-c3ccncc3)n2)cc1 | – | 0.185 µM (active) |
| COc1ccc(C)cc1NC(=O)CNCc1cccs1 | – | 11.7 µM (active) |
| COc1ccc(N(C(=O)CNC(=O)c2ccco2)C(C(=O)NCC2CCCO2)c2ccccc2)cc1Cl (stereo not drawn) | 8.89% (inactive) | – |
| COc1ccc(NC(=O)Nc2ccc3nsnc3c2)cc1 | 57.4% (inactive) | – |
| CCOC(=O)CCNC(=O)N1CCCC(C(=O)c2ccccc2SC)C1 (stereo not drawn) | -6.64% (inactive) | – |
| O=C(Nc1ccc2ccccc2c1)Nc1ccc2snnc2c1 | – | 4.65 µM (active) |
| Cc1ccc(C)c(S(=O)(=O)Nc2cccc(-n3cnnn3)c2)c1 | 1.62% (inactive) | – |
| CNC(=O)c1sc(Nc2ccc(OCc3ccccc3)cc2)nc1C | 1.4% (inactive) | – |
| CC(=O)Nc1ccc(NC(=O)COc2ccccc2C(=O)Nc2cccc(Cl)c2Cl)cc1 | -7.49% (inactive) | – |
| Cc1ccc(SCc2c(C(=O)N/N=C/C3CC=CCC3)nnn2-c2nonc2N)cc1 (stereo not drawn) | 3.06% (inactive) | – |
| CCc1ccc(OCC(=O)OC(C)C(=O)NC2CC2)cc1 (stereo not drawn) | 0.306% (inactive) | – |
| CC(NCc1cccs1)C(=O)Nc1cc(Cl)cc(Cl)c1 (stereo not drawn) | -2.74% (inactive) | – |
| COc1ccc(NC(=O)CCCN2C(=O)C(c3ccccc3)Oc3cccnc32)cc1 (stereo not drawn) | 100% (inactive) | – |

| Structure (SMILES) | activity change, negative = inhibition | Potency |
| --- | --- | --- |
| CN(C)CC(O)COc1ccc(C(C)(C)c2ccc(OCC(O)CN(C)C)cc2)cc1 (stereo not drawn) | 53% (inactive) | – |
| Cc1cccc(OCC(=O)NC(=S)Nc2ccccc2N2CCOCC2)c1 | 19.3% (inactive) | – |
| CCOc1ccccc1N(CC(=O)Nc1ccccc1C(=O)OC)S(C)(=O)=O | 19.4% (inactive) | – |
| COc1ccc(NC(=O)C2C3CCC(O3)C2C(=O)O)cc1OC (stereo not drawn) | 0.311% (inactive) | – |
| CC(Sc1nnc(CNC(=O)c2ccccc2F)n1C)C(=O)Nc1nccs1 (stereo not drawn) | 7.6% (inactive) | – |
| Cc1cccc(OCC(=O)NCCNC(=O)c2cccnc2)c1 | -11.1% (inactive) | – |
| COC(=O)c1sc(N)c(C(=O)OC)c1COC(=O)CNS(=O)(=O)c1ccc(C)cc1 | 7.76% (inactive) | – |
| CCN(C(=O)CN1C(=O)/C(=C/c2ccc(F)cc2)SC1=S)C1CCS(=O)(=O)C1 (stereo not drawn) | – | 11.7 µM (active) |
| COc1ccc(N2CCN(C(=O)CSc3nc4cc(OC)c(OC)cc4cc3C#N)CC2)cc1 | 79% (inactive) | – |
| NC(=O)c1cc(S(=O)(=O)N2CCCC2)ccc1OCc1ccc(F)cc1 | -13.7% (inactive) | – |
| Cc1ccc(CSc2nsc(C)c2C#N)cc1 | 15.2% (inactive) | – |
| COc1ccc(-c2cc(=O)oc3cc(OCC(=O)N(C)C4CCS(=O)(=O)C4)ccc23)cc1 (stereo not drawn) | -4.86% (inactive) | – |
| CCCc1cc(=O)[nH]c2nnc(SCC(=O)Nc3nnc(SCC)s3)n12 | 14.6% (inactive) | – |
| CN(C)S(=O)(=O)c1cccc(C(=O)Nc2cccnc2)c1 | – | 3.29 µM (active) |
| C=CCn1c(SCCOc2ccc(OC)cc2)nnc1C(NC(=O)c1ccc(OC)cc1)C(C)C (stereo not drawn) | – | 10.4 µM (active) |
| CCN(CCNC(=O)C1=C(C)C(=O)OC12CCC(C)CC2)c1ccccc1 (stereo not drawn) | -21% (inactive) | – |
| Cc1c(OC(C)C(=O)N[C@@H](Cc2ccccc2)C(=O)O)ccc2c3c(c(=O)oc12)CCCC3 (stereo partly drawn) | 87.3% (inactive) | – |
| COc1ccc(NC(=O)c2cn(-c3ccccc3)nc2SC)cc1 | 32.2% (inactive) | – |
| O=C(COC(=O)c1ccccc1C(=O)N1CCN(c2ccccc2)CC1)NCc1ccccc1 | -13.9% (inactive) | – |
| O=C(Cn1c(-c2ccccn2)nc2ccccc21)NCCN1CCOCC1 | -0.622% (inactive) | – |
| COc1ccccc1OCC(=O)OCc1cc(-c2ccco2)on1 | 30.4% (inactive) | – |
| COc1ccc(C)cc1NC(=O)NCc1ccccn1 | 14.6% [at 5.75 µM] (inactive) | – |
| O=C(c1c(F)cccc1F)N1CCN(S(=O)(=O)c2ccc3c(c2)OCCO3)CC1 | -5.48% (inactive) | – |
| CCOc1ccc(N(C)Cc2cc(=O)oc3ccc(OC)cc23)cc1 | -27.9% (inactive) | – |
| O=C(NCCc1csc(-c2ccccc2)n1)c1ccccc1F | 0.738% (inactive) | – |

Reference: PubChem BioAssay AID504834 (National Center for Advancing Translational Sciences (NCATS), 2011)
